Rab9 promoter act – Rab9 promoter activation. Huh7 Rab9 promoter-luciferase reporter, luminescence, 24 h. Potency, µM (highest dose often 9.22 µM), inactives show at the top dose activation, negative = inhibition, usual class: activators. 320,000 tested, 2.8% active. AID 485297; also: % of control where 0% means no effect; nearly all actives have a fitted effect of over 60% in size
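Rab9 promoter-driven luciferase in stably transfected Huh7 cells; 1500 cells/well rested 2 h, exposed to compound in DMSO for 24 h at 37 °C, 5% CO2. Luminescence read 10 min after adding luciferase reagent at ambient temperature.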
ELG1 genotox – inducers of genotoxicity in HEK293T ELG1-luciferase cells; Potency, µM (series often up to 46 µM), for inactives: at the highest dose activity change, positive = activation, usual class: activators; 330,000 tested, 1.3% active; HEK293T ELG1-luciferase reporter, luminescence, 16 h; also: % of control where 0% means no effect; nearly all actives have a fitted effect of over 60% in size
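Cells (2,000/well) expressing the ELG1-luciferase fusion are dosed by pin tool and kept 16 hr at 37 °C, 5% CO2. Signal comes from ONE-Glo luciferase reagent after 30 min at room temperature.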
SMN2 splice enh – enhancers of SMN2 splice variant expression | HEK293 SMN2-luciferase splicing reporter, luminescence, 30-36 h | Potency, µM (top dose mostly 46.1 µM), inactives show at the highest dose activity change, positive = activation, actives largely listed as activators | 210,000 tested, 2.8% active | AID 1458; also: % of control where 0% means no effect; nearly all actives have a fitted effect of over 55% in size
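HEK293 cells carry an SMN2 minigene-luciferase reporter in which exon 7 inclusion puts luciferase in frame. Cells were seeded at 2000 cells/well, attached for 10-12 hours, then exposed to compounds for 30-36 hours at 37C before ONE-Glo luminescence.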
FLuc modulator – counter-screen for miR-21 project: firefly luciferase inhibitors or activators. purified FLuc, Km substrates, luminescence inhibition. Potency, µM (titrated, usually from 57.5 µM), for the others: at the top dose activity change, negative = inhibition, usual class: inhibitors. 360,000 tested, 6.9% active;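 also: plate controls were vehicle for no effect and reference inhibitor for full effect; nearly all actives have a fitted effect of over 55% in size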
Target sequence (P08659 whole entry, looked up): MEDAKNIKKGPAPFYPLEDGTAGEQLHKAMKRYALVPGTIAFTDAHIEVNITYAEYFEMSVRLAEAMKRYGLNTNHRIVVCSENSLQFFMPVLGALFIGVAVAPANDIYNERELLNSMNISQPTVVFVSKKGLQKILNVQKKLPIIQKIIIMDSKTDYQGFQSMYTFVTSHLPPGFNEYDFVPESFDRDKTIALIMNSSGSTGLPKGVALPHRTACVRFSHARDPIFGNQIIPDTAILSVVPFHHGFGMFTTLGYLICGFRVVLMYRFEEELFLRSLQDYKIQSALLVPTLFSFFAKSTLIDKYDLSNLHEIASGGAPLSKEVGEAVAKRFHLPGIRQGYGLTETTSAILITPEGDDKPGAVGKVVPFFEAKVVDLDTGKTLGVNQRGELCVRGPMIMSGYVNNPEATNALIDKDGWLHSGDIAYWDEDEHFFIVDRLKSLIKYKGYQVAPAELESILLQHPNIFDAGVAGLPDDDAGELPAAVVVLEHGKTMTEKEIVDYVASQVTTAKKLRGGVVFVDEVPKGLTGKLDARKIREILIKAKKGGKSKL
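Purified P. pyralis luciferase (10nM final) with 10uM D-luciferin and 10uM ATP (Km levels) in 50mM Tris acetate pH 7.5, 10mM Mg acetate, 0.01% Tween-20, 0.05% BSA; qHTS 6-point titration, ~60 µM downward; luminescence read.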
NPC1 prom act – NPC1 promoter activation; Potency, µM (doses to about 9.22 µM), without a hit: at the highest dose activation, most hits filed as activators; Huh7 NPC1 promoter luciferase reporter, 24 h; 320,000 tested, 2.4% active; also: % of control where 0% means no effect; nearly all actives have a fitted effect of over 60% in size
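Luminescence read-out of NPC1 promoter-driven luciferase in stably transfected Huh7 cells; compounds delivered in DMSO and left 24 h at 37C, 5% CO2, qHTS titration format.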
An asterisk follows results filed as active; [ ] = another dose, or the depositor's remark. Rows were chosen to be rich in hits. Some 7.4% of all compounds tested hit in one or more screens of this group. Calls follow the shape of the dose curve; as a rule, active = well fitted curve in the direction sought with a large enough effect; inconclusive = small, poorly fitted or top-dose-only effect, or another doubt; inactive = no such curve, though single readings can be large; an effect the other way counts as inactive or inconclusive. Potency is read from the fitted curve at half-maximal effect.

CN(/N=C/c1cccnc1)c1cnc2ccccc2n1 was read as Rab9 promoter act 2.8µM*, ELG1 genotox inconclusive, SMN2 splice enh 11µM*, FLuc modulator 5.4µM* and NPC1 prom act inconclusive.
CCCOCC(C)O (stereo not given) was read as SMN2 splice enh -2%.
COCCCNC(=O)Cn1nnc(-c2ccc(NC(=O)c3ccccc3F)cc2)n1 was read as Rab9 promoter act 27%, ELG1 genotox 14%, SMN2 splice enh inconclusive, FLuc modulator 13µM* and NPC1 prom act 26%.
Fc1ccccc1/C=N/Nc1nc(-c2ccccn2)nc2ccccc12 was read as Rab9 promoter act -28%, ELG1 genotox 9%, FLuc modulator 9.5µM* and NPC1 prom act -24%.
For CCOC(=O)C1CCN(C2=NC(=O)/C(=C/c3ccccc3OC)S2)CC1 the results were Rab9 promoter act -1%, ELG1 genotox 0%, FLuc modulator inconclusive and NPC1 prom act 8%.
CCCCCCC(=O)Nc1ccc2nc3c(=O)n(C)c(=O)n(C)c3nc2c1C was read as SMN2 splice enh -2% and FLuc modulator -1%.
Screening COc1ccc(-c2noc(Cc3ccccc3OC)n2)cc1 returned Rab9 promoter act 22%, ELG1 genotox inconclusive, SMN2 splice enh -12%, FLuc modulator inconclusive and NPC1 prom act 24%.
For Cc1cccc(C)c1NC(=O)CNC(=O)Cc1c[nH]c2ccccc12 the results were Rab9 promoter act -3%, ELG1 genotox -1%, FLuc modulator 6% and NPC1 prom act -2%.
`CN=c1scc(-c2ccccc2F)n1/N=C/c1ccc[nH]1` gave Rab9 promoter act -30%, ELG1 genotox -17%, SMN2 splice enh -110%, FLuc modulator 0.027µM* and NPC1 prom act -41%.
c1ccc(NCc2nc(-c3ccccc3)no2)cc1 was read as Rab9 promoter act inconclusive, ELG1 genotox 23µM*, SMN2 splice enh inconclusive, FLuc modulator 17µM* and NPC1 prom act inconclusive.
O=C1Nc2ccccc2/C1=N/N=C/c1cccc(O)c1 was read as Rab9 promoter act 1%, ELG1 genotox 3%, FLuc modulator inconclusive and NPC1 prom act 14%.
For CCCCC(=O)NC1(C(F)(F)F)C(=O)Nc2c1c(=O)[nH]c(=O)n2-c1ccc(F)cc1 (stereo not given) the results were FLuc modulator -1%.
Cc1ccc(NC(=O)CCc2c(C)nn(-c3ccc(N4CCCCC4)nn3)c2C)cc1 was read as Rab9 promoter act inconclusive, ELG1 genotox 10%[9.26 µM], FLuc modulator 11µM* and NPC1 prom act 1.6µM*.
Cc1c(C(=O)Nc2cccnc2)oc2ccc(Br)cc12 was read as Rab9 promoter act 3.2µM*, ELG1 genotox 18µM*, FLuc modulator 2.7µM* and NPC1 prom act inconclusive.
Cc1ccc(/C=N/n2c(C)cc(C)c(C#N)c2=O)o1 was read as Rab9 promoter act -1%, ELG1 genotox -1%, SMN2 splice enh -21%, FLuc modulator -2% and NPC1 prom act -1%.
`Cc1ccc(/C=N/Nc2ccc(Cl)c(C(=O)O)c2)s1` gave Rab9 promoter act 0.32µM*, ELG1 genotox inconclusive, SMN2 splice enh 0.89µM*, FLuc modulator 4.8µM* and NPC1 prom act 0.32µM*.
Cc1nnc(NC(=O)c2ccc(-c3ccc(Cl)cc3)o2)s1 was read as Rab9 promoter act 8%, ELG1 genotox 4%, FLuc modulator -14% and NPC1 prom act 0%.
`Cc1ccc(Nc2nc(N)nc(CCl)n2)cc1` gave Rab9 promoter act -49%, ELG1 genotox 17%, FLuc modulator 1.9µM* and NPC1 prom act -49%.
COc1ccc(C2=Nn3c(nnc3-c3ccc(OC)cc3)SC2)cc1 was read as Rab9 promoter act -17%, ELG1 genotox inconclusive, SMN2 splice enh inconclusive, FLuc modulator -9% and NPC1 prom act -30%.
Clc1ccc2c(c1)-n1cc(-c3ccccc3)nc1CO2 was read as SMN2 splice enh inconclusive and FLuc modulator 21µM*.
